# Laboratory results reported in PubChem BioAssay (NCI).
# About 83,000 compounds went through this panel and 20% of them were active in at least one assay; those are over-represented in the sample as a whole.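 How to read the values: 0–100, growth inhibition (40 = 60% inhibited); 0, no net growth; -100 to 0, cell death (-40 = 40% of starting cells died; -100 = all dead).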 Unmarked numbers belong to inactive results. Activity calls are given as the source filed them. The calls were made as follows: active = growth percent below 10; inactive = the rest.
# Experiments:
# Experiment in all cases: NCI-60 one-dose screen, 48 h (100 = growth as untreated, 0 = no growth, -100 = all killed)
# Settings in all cases: 10 µM unless noted
# T-47D breast = test system: T-47D breast
# MDA-MB-435 melanoma = test system: MDA-MB-435 melanoma
# SW-620 colon = test system: SW-620 colon
# MCF7 breast = test system: MCF7 breast
# HCT-116 colon = test system: HCT-116 colon
# HCC-2998 colon = test system: HCC-2998 colon
# KM12 colon = test system: KM12 colon
# BT-549 breast = test system: BT-549 breast
SMILES,growth (T-47D breast),growth (MDA-MB-435 melanoma),growth (SW-620 colon),growth (MCF7 breast),growth (HCT-116 colon),growth (HCC-2998 colon),growth (KM12 colon),growth (BT-549 breast)
O=C(CSc1nc2ccccc2c(=O)n1-c1ccc(S(=O)(=O)Nc2ccc(Cl)nn2)cc1)Nc1ccc(S(=O)(=O)Nc2ccc(Cl)nn2)cc1,98.1%,99.7%,98.4%,95.3%,105%,120%,99.4%,
C=C(C)[C@@H]1CC[C@]2(COP(=O)(OCC)OCC)CC[C@]3(C)[C@H](CC[C@@H]4[C@@]5(C)CC[C@H](OP(=O)(OCC)OCC)C(C)(C)[C@@H]5CC[C@]43C)[C@@H]12,20.8%,61%,,0.255% (active),6.75% (active),19.9%,54.2%,65%
Clc1ccc2[nH]cc(-c3cncn3CCc3ccc4c(c3)OCO4)c2c1,37.8%,71.3%,79.5%,63%,63.2%,89.9%,74.6%,
O=C(/C=C/c1ccc(Cl)c(Cl)c1)Nc1ncc(Cc2ccc(Cl)c(Cl)c2)s1,24.6%,26.9%,,28.7%,26.6%,41.2%,13.3%,47.4%
O=c1[nH][nH]c(-c2ccc(F)cc2)c1-c1nc2ccccc2s1,87.7%,104%,,81.2%,93.2%,107%,105%,98.8%
CCNCCOc1ccc(/C(=C(/CC)c2ccc(Cl)cc2)c2ccc(OCCCN(C)C)cc2)cc1,-60.2% (active),-74.2% (active),,-82.5% (active),-72.4% (active),-84.2% (active),-85.3% (active),-91.7% (active)
C#CCOc1cccc(-c2nc(N)nc(Nc3ccccc3SSc3ccccc3Nc3nc(N)nc(-c4cccc(OCC#C)c4)n3)n2)c1,40.5%,72.7%,,61.2%,45.7%,94.6%,3.92% (active),58.8%
Cc1ccc2c(n1)C(=O)C(Cl)=C(Nc1ccc(C)c(C)c1)C2=O,3.29% (active),-82.6% (active),33.5%,-60.5% (active),12.2%,57.6%,51.9%,
CN1CCN(c2ccc(C(=O)/C=C/c3cc(F)cc(C(F)(F)F)c3)cc2)CC1,51.9%,24%,,,22.8%,86.6%,35.5%,71.2%
Cc1ccc2c(n1)C(=O)C(Cl)=C(Nc1ccc(C(=O)OC(C)(C)C)cc1)C2=O,-8.23% [9.25 µM] (active),87.6% [9.25 µM],,11.3% [9.25 µM],-70.5% [9.25 µM] (active),103% [9.25 µM],105% [9.25 µM],84% [9.25 µM]
CCC(=C(c1ccc(OCCN(C)C)cc1)c1ccc(OCCN(C)C)cc1)c1ccc(Cl)cc1,-56% (active),-88.6% (active),-72.4% (active),-72.8% (active),-67.7% (active),-72.4% (active),-49.1% (active),
CCOC(=O)c1c(NC(=O)c2cccc(C(F)(F)F)c2)sc2c1CCC(=O)C2,17.8%,59.4%,13.8%,34.7%,12.3%,87%,32.2%,
O=C(/C=C/c1ccc(F)cc1)Nc1cccc2cccnc12,32.8%,107%,,,95.9%,88%,95%,115%
CN(C)S(=O)(=O)c1ccc(-c2nc(C(Cl)Cl)nc3cc(-c4ccc(F)cc4)nn23)cc1,38%,6.53% (active),4.42% (active),15%,-0.738% (active),8.78% (active),7.53% (active),
Cc1ccc(-c2cc3nc(C(Cl)Cl)nc(-c4ccc(S(=O)(=O)N(C)C)cc4)n3n2)cc1,93.8%,88.6%,83.1%,74.2%,62.9%,91.7%,86.5%,
CCOC(=O)c1c(NC(=O)c2ccc(C(F)(F)F)cc2)sc2c3c(ccc12)OCN(C)C3,4.14% (active),-16.8% (active),-52.4% (active),-61.7% (active),-75.8% (active),-13.8% (active),12.1%,
O=S(=O)(NCCCNc1nccc(-c2[nH]c(-c3ccccc3)nc2-c2ccc(F)c(O)c2)n1)c1ccccc1,90.1%,51%,,94.9%,77.9%,126%,98.8%,112%
Cc1[nH]c(C(=O)Nc2ccc(C(N)=O)cc2N2CCOC(C)C2)c(Cl)c1Cl (stereo not drawn),83%,96.1%,,93%,92%,105%,104%,98.3%
CCN(CC)S(=O)(=O)c1ccc(-c2nc(C(Cl)Cl)nc3cc(C)nn23)cc1,60.9%,14.8%,6.12% (active),23.5%,10%,23.8%,8.52% (active),
CCOC(=O)c1c(NC(=O)c2cccc(C(F)(F)F)c2)sc2c3c(ccc12)OCN(C)C3,-38.2% (active),-55.5% (active),-76.5% (active),-81.9% (active),-89.4% (active),-88.9% (active),-11.3% (active),
